In all, about 360,000 compounds went through this assay and about 3,100 (0.86%) were called active. This excerpt belongs to a sample that is enriched for actives. A number with no mark means an inactive call.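 Rule for the calls: active = inhibition or corrected inhibition above about 18%, plus a signal ratio from 0.5 to 1.5 (limit read from the data, passing the limit was not always enough); inactive = the rest.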
Biological target: Neuropilin-1 (Homo sapiens) (UniProt O14786)
Assay: modulators of CendR peptide binding to NRP-1, primary screen, biochemical, fluorescence polarization, uHTS (AID 602438)
Details: FAM-RPARPAR peptide binding to NRP-1, fluorescence polarization; at 25 µM; active compounds read high

Neuropilin-1 (Homo sapiens), sequence (O14786 whole entry, looked up): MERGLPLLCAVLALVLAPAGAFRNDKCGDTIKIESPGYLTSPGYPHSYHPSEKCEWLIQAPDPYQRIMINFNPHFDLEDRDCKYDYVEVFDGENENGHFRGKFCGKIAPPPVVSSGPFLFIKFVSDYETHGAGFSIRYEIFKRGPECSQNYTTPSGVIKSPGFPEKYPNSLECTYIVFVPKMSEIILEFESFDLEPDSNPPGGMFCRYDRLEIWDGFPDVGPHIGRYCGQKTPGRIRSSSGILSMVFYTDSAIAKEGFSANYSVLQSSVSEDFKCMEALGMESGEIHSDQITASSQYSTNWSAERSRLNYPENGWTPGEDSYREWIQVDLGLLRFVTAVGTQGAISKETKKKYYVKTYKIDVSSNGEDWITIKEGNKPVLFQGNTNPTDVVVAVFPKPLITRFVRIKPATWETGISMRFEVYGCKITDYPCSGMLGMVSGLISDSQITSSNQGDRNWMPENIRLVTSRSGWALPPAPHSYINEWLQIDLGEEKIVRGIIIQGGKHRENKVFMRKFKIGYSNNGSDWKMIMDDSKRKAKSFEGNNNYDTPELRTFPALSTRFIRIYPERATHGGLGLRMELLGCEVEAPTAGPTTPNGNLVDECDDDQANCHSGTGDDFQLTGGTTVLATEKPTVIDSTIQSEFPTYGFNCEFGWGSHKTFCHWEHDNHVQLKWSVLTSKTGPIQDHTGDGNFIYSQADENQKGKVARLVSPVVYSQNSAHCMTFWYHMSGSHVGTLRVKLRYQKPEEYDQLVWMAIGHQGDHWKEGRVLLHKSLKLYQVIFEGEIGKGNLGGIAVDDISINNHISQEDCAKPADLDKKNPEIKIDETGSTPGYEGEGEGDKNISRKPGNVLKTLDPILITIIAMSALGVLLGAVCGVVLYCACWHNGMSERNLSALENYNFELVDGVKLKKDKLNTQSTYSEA

Structure (SMILES) | inhibition
CN(C(=O)C1CCN(c2ncnc3c2nc2n3CCCCC2)CC1)C1CCCCC1 | 18.4% (active)
CCOC(=O)CSc1nncc2ccc(OC)c(OC)c12 | -16.1%
Cc1cccc(C)c1NC(=O)COC(=O)c1ccccc1O | 6.8%
O=C(O)CSCc1ccc(C(=O)O)o1 | -7.1%
COc1cc(OC)cc(C(=O)N[C@H](C(=O)NNC(=O)c2ccc(Br)cc2)C(C)C)c1 | 22.8% (active)
CC1CCCN(C(=O)c2ccc3c(c2)C(=O)N(CCC2=CCCCC2)C3=O)C1 (stereo not drawn) | 9.2%
CC(C)COC(=O)C1C2C=CC3(CN(C(C)c4ccc(Br)cc4)C(=O)C13)O2 (stereo not drawn) | 27.4% (active)
Nc1nc(SCc2ccc([N+](=O)[O-])cc2)c2ncn(C3OC(CO)C(O)C3O)c2n1 (stereo not drawn) | -20.4%
O=C(CSc1nnc2n1CCCN2)c1ccccc1 | -7.7%
CSCCC(NS(=O)(=O)c1ccc(C)cc1)C(=O)N(C)CC(=O)Nc1ccccc1Br (stereo not drawn) | 3.9%
C[C@@H]1CN([C@H](C)CO)C(=O)CCCn2cc(nn2)CO[C@H]1CN(C)S(C)(=O)=O | -4.3%
Cc1cccc(N2CCN(C(=O)c3cnn4c(C(F)F)cc(-c5ccccc5)nc34)CC2)c1C | 3.9%
CC(C)(C)c1cc(=O)n2c(nc3ccccc32)[nH]1 | 3.4%
Cc1ccc(OCC(=O)N2CCN(C(=O)c3cccnc3)CC2)cc1 | 6.1%
COc1ccc(NS(=O)(=O)c2ccc(Oc3c(C#N)cccc3C#N)cc2)cc1 | 6.6%
COc1ccc(CNC(=O)C2CCN(S(C)(=O)=O)CC2)cc1 | -11.1%
COc1ccc(CNC(=O)C2CCN(C(=O)c3ccco3)CC2)cc1 | -1%
COc1ccc(-c2ccc3nnc(SCC(=O)Nc4ccc(NC(C)=O)cc4)n3n2)cc1 | -19%
CCOC(=O)c1ccc2[nH]c3c(c2c1)CCCC3NC=O (stereo not drawn) | -0.5%
CCCCCCNC(=O)O[C@]12C[C@@H](C(=O)OC)[C@@H](C(=O)OC)C[C@@]1(O)CN(S(=O)(=O)c1ccc(C)cc1)C2 | -8.7%
O=c1[nH]c2ccccc2n1C1CCN(CCOc2ccccc2)CC1 | -8%
CC1(C)NC(=O)N(CC(=O)N2CCN(S(=O)(=O)c3ccccc3F)CC2)C1=O | -17.9%
C=CCOc1ccc(C2/C(=C(\O)c3c(C)[nH]c(C(=O)OC)c3C)C(=O)C(=O)N2CCN(C)C)cc1 (stereo not drawn) | 29.5% (active)
CC1C(=O)N(Cc2cn(CC3CCCCC3)nn2)CCS(=O)(=O)N1Cc1ccc(-c2cccc(N(C)C)c2)cc1 (stereo not drawn) | -7%
CC(=O)C(C)n1cnc2scc(-c3ccc(C)cc3)c2c1=O (stereo not drawn) | 7.4%
CN(C)C(CNC(=O)c1cc(Br)c(Br)s1)c1ccco1 (stereo not drawn) | -4.5%
COc1ccccc1OCCC(=O)OCC(=O)NCc1ccccc1 | 31.3% (active)
COc1ccc(Cl)cc1NC(=O)C(C)N1CCc2ccccc21 (stereo not drawn) | 23.1% (active)

— PubChem BioAssay AID602438 (Sanford-Burnham Center for Chemical Genomics, 2012)
